In PubChem BioAssay (Tox21):
Several values for one entry are separate records, joined by “and”; a condition that tells them apart may be missing. Identical values can stand only once. Inconclusive results are not listed. A call without a number means that no potency is given here. A number with no mark means an inactive call. Activity calls are given as the source filed them. Calls come from the whole dose curve; as a rule, active = well fitted cell-killing curve with a large enough effect in the repeat runs; inconclusive = weak or mixed curves, or effect the other way; inactive = flat fitted curve, though single readings scatter.

assay: qHTS assay to identify small molecule agonists of the androgen receptor (AR) signaling pathway in the presence of an antagonist - cell viability counter screen (AID 1259379); conditions: MDA-kb2 viability, CellTiter-Fluor, 16 h; series mostly up to 92.4 µM; note: nearly all actives have a fitted effect of over 25% in size
Text: National Center for Advancing Translational Sciences [NCATS]
NIH Chemical Genomics Center [NCGC]
U.S. Environmental Protection Agency [EPA]
National Institutes of Environmental Health Sciences [NIEHS]
National Toxicology Program [NTP]
U.S. Food and Drug Administration [FDA]
Androgen receptor (AR) is an important member of nuclear receptor family. Its signaling plays a critical role in AR-dependent prostate cancer and other androgen related diseases. Considerable attention has been given in the past decades to develop methods to study and screen for the environmental chemicals that have the potential to interfere with metabolic homeostasis, reproduction, developmental and behavioral functions. Therefore AR binding assay for screening against androgen agonists and antagonists can be used to identify potential endocrine disruptors.
MDA-kb2 cells (from ATCC, deposited by Wilson et al.) are human breast carcinoma cells that were stably transfected with a luciferase reporter gene under control of the MMTV promoter that contains response elements for both androgen receptor (AR) and glucocorticoid receptor (GR). This particular screening for measuring luciferase reporter gene activity using MDA-kb2 cells against Tox21 10K library compounds is a confirmation study on agonist mode screening in the presence of AR-antagonist compound (Nilutamide) at 3.0uM final concentration. The cytotoxicity of the compounds was tested in parallel by measuring the cell viability using CellTiter-Fluor assay system (Promega, Madison, WI) in the same wells.
Tox21 Assay Protocol Summary:
MDA-kb2 cells (cells cultured without CO2) were dispensed at 3,000 cells/well in 4uL of culture medium into white wall/solid-bottom 1536-well plates (Corning Life Sciences, Corning, NY) using a Multidrop Combi (Thermo Fisher Scientific Inc., Waltham, MA) dispenser. The assay plates were incubated at 37C and 0% CO2 for 5hr. One uL of 3.0uM (final concentration) Nilutamide or assay buffer was added using two separate tips of Flying Reagent Dispenser (FRD, Aurora Discovery, San Diego, CA). Then 23nL of compounds dissolved in DMSO at 15 concentrations and positive controls were transferred to the assay plates using a Pintool station (Wako, San Diego, CA). The assay plates were incubated at 37C and 0% CO2 for 16 hr. After 15hr incubation at 37C, 1uL/well CellTiter-Fluor reagent (Promega Corporation) was added to each well of the assay plates using FRD. After 1hr incubation at 37C and 0% CO2, the fluorescence signal was measured using a ViewLux plate reader (PerkinElmer, Shelton, CT).
Potency is the fitted concentration of half-maximal effect.

SMILES	Potency	activity change, negative = cytotoxicity
CCCCOCCOCCOCc1cc2c(cc1CCC)OCO2	inactive	–
Nc1c2c(nc3ccccc13)CCCC2O (stereo not given)	inactive	–
O=C(c1ccccc1)C1CCCCC1	inactive	–
COC(=O)NN	inactive	–
CO[Si](CCCOCC1CO1)(OC)OC (stereo not given)	inactive	–
NS(=O)(=O)c1ccccc1Cl	inactive	–
O=c1cc(CO)occ1O	inactive	–
CN1CCN(c2cc3c(cc2F)c(=O)c(C(=O)O)cn3-c2ccc(F)cc2)CC1	inactive	–
N=C(N)c1ccccc1	inactive	–
CC(C)(O)C(=O)c1ccccc1	inactive	–
CCOc1ccc(C(=O)OCCN(CC)CC)cc1	inactive	–
NCCCNCCSP(=O)(O)O	–	9.45% [at 8.39 µM]
CN1C(=O)N(C)C(O)C1O (stereo not given)	inactive	–
CC(=O)OCC(CCn1cnc2cnc(N)nc21)COC(C)=O	inactive	–
O=S(O)CO	inactive	–
O=C1CC2CC1C1CCCC21 (stereo not given)	inactive	–
COc1ccc2c(c1)CCCC2=O	inactive	–
CN1CCC(=C2c3ccccc3CC(=O)c3sccc32)CC1	inactive	–
Nc1ccccc1S(=O)(=O)O	inactive	–
CCO/C([O-])=N/c1c[n+](N2CCOCC2)no1	inactive	–

SMILES	Potency	activity change, negative = cytotoxicity
FC1(F)C(F)(F)C(F)(F)C2(F)C(F)(F)C(F)(F)C(F)(F)C(F)(F)C2(F)C1(F)F (stereo not given)	inactive	–
CCc1cccc2c(CCO)c[nH]c12	inactive	–
C=COCC1CCC(CO)CC1 (stereo not given)	inactive	–
CCOC(=O)c1c(C)n(C)c2ccc(O)cc12	inactive	–
CN(C)CCCN1c2ccccc2CCc2ccc(Cl)cc21	48.6 µM (active) and 33.5 µM (active)	–
COC(C)(C)CCCC(C)CC=O (stereo not given)	inactive	–
CCCC(=O)O[C@]1(C(=O)CO)CC[C@H]2[C@@H]3CCC4=CC(=O)CC[C@]4(C)[C@H]3[C@@H](O)C[C@@]21C	inactive	–
CN1CC(=O)NC1=N	inactive	–
CCN1CCC[C@H]1CNC(=O)c1cc(S(N)(=O)=O)ccc1OC	inactive	–
N[C@H](C(=O)O)c1ccc(O)cc1	–	0.253% [at 19 µM]
CC(=O)Nc1c(I)cc(I)c(C(=O)O)c1I	inactive	–
C/C=C(\C)C#N	inactive	–
N=c1nc(N2CCCCC2)cc(N)n1O	inactive	–
c1ccc(CC2=NCCN2)cc1	inactive	–
Nc1nc2c(ncn2COC(CO)CO)c(=O)[nH]1	inactive	–
COC(=O)C1=C(C)NC(C)=C(C(=O)OC)C1c1ccccc1[N+](=O)[O-]	inactive	–
CO/N=C(/C(=O)N[C@@H]1C(=O)N2C(C(=O)OCOC(=O)C(C)(C)C)=C(C)CS[C@H]12)c1csc(N)n1	inactive	–
OC1CCCCC1c1ccccc1 (stereo not given)	inactive	–
CC1(C)C(O)C(C)(C)C1O (stereo not given)	inactive	–
CCOC(=O)CCC(C)=O	inactive	–
